In PubChem BioAssay:
“And” between values parts separate entries of the source, which are not always exact repeats. Identical values can stand only once. Results filed as inconclusive are left out. For some assays here: Measured potencies and affinities stand elsewhere. The source made the active and inactive calls.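 How the source made its calls, unless noted: active means at least 20% inhibition of 6-phosphogluconate dehydrogenase activity; inactive means the rest.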

Experiments:
[1] = polyglutamine-triggered caspase-3 activation inhibitors, cell-based (AID 1583); details: polyglutamine-induced caspase-3 activation, cell assay; stronger effect = higher value;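 tested at 10 µM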
[2] = suppressors of polyQ aggregation in yeast, 75Q-TubU reporter (AID 1593); details: Yeast 75Q polyglutamine aggregation reporter
[3] = rescue of polyQ-huntingtin neuronal dysfunction in worms, whole organism, C. elegans mechanosensory neurons, N-terminal huntingtin (AID 1599); details: touch response, stronger effect = higher value
[4] = inhibitors of mitochondrial cytochrome c release, biochemical, purified mitochondria (AID 1603); details: stronger effect = lower value;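 further: mouse liver mitochondria challenged with calcium chloride; signal normalized to the plate average as 100%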
[5] = inhibitors of polyQ protein aggregation (AID 1604); details: polyglutamine-induced protein aggregation inhibition assay; stronger effect = higher value; tested at 2.5 µM
[6] = enhancers of glutamate uptake in motor neurons, MN-1 cell line (AID 1612); details: MN-1 motor neuron cells, stronger effect = higher value;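 further: tested at 1 µM final; 0% = mean of DMSO vehicle wells on each plate; positive means more glutamate uptake than control and negative means less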
[7] = reducers of polyQ inclusions in PC12 cells, cell-based, NGF-treated PC12, GFPQ80 (AID 1614); details: PC12 NGF-treated GFP-polyQ80 inclusion reduction;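 further: lower means fewer inclusions and 0 means no inclusions at all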
[8] = suppressors of polyglutamine aggregation in yeast, 75Q-TubH (AID 1616); details: S. cerevisiae 75Q-TubH polyglutamine aggregation suppression; stronger effect = higher value
[9] = liver-stage malaria parasite growth inhibition, primary screen, cell-based, HepG2, luciferase luminescence, HepG2 viability (AID 624349; in the data active means parasite load remaining mostly below about 12%, no sharp cut-off; inactive means mostly above about 10%;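 further: 100% = mean of DMSO negative control wells on the same plate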); details: P. berghei liver stage in HepG2, luciferase luminescence, concentration not given here; parasite load remaining: stronger effect = lower value; viability: measured here: HepG2 viability without parasites
[10] = target: 6-phosphogluconate dehydrogenase, decarboxylating (Homo sapiens) (UniProt P52209); experiment: 6PGD enzyme inhibitors, primary screen, biochemical, human, recombinant enzyme, NADPH absorbance (AID 1159550); details: recombinant 6PGD, NADPH absorbance 341 nm; at 10 µM; stronger effect = higher value
[11] = differential killing of epithelial or mesenchymal cells, primary screen, imaging, PC-3E GFP, TEM4-18 mCherry, co-culture (AID 1345086;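 active means compounds killing one labelled cell type while sparing the other, by normalised counts and ratio limits, not self-fluorescent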;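 on all read-outs here: cells exposed to compound for 72 h before imaging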;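 on red/green cell ratio (normalised): normalised mesenchymal count divided by normalised epithelial count so high means epithelial killing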); details: imaging cell counts, at 1 µM; for red/green cell ratio (normalised): actives lie on both sides
[12] = sensitizers of A549 cells to miR-34 induction, primary screen, imaging, A549 dox-inducible miR-34, nuclei and caspase counts (AID 1347080;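 active means compounds whose cell count with miR-34 switched on is under 0.7 times the count with it off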); details: A549 miR-34 inducible, Hoechst nuclei count, 48 h
[13] = target: NAD(+) hydrolase SARM1 (Homo sapiens) (UniProt Q6SZW1); experiment: SARM1 TIR NADase inhibitors, cell lysate, NAD-Glo luminescence (AID 1508614;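 active means compound whose remaining NAD level is above about 45 nM, limit read from the data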); details: SAM-TIR HEK293T lysate NADase, at 1 µM, stronger effect = higher value
[14] = target: Mitogen-activated protein kinase 7 (Homo sapiens) (UniProt Q13164); experiment: ERK5 transactivation activators in reporter cells, primary screen, cell-based, HTS (AID 1508626;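 active means luciferase signal above three times the same-plate solvent-only control wells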;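 further: luciferase driven by Gal4-ERK5 fusion binding five Gal4 sites before minimal TATA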); details: HeLa Gal4-ERK5 transactivation, 18 h, at 5 µM, stronger effect = higher value
[15] = system: Aerobactin synthetase IucA (Klebsiella pneumoniae hvKP1); experiment: Biochemical IucA enzyme inhibition primary screen of the Spectrum library (AID 1346200; call rule not given here;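 further: 100% = wells without compound and 0% = wells lacking enzyme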); details: malachite green pyrophosphate, A620, at 8 µM, stronger effect = lower value
[16] = inhibitors of Cryptococcus chitosan production, flow cytometry, Cibacron Brilliant Red staining (AID 1347148; call rule not given here;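 further: compound exposure lasted three days at 37 degrees C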); details: Cryptococcus neoformans chitosan, stronger effect = lower value; at 10 µM unless noted
[17] = target: ATP-dependent translocase ABCB1 (Homo sapiens) (UniProt P08183); experiment: MDR1 (ABCB1) efflux transporter inhibition, cell-based (AID 377; in the data active means fluorescence slope change above about 50%); details: MDR1-expressing cells, fluorescent substrate accumulation slope; stronger effect = higher value; concentration not given here
[18] = system: Aerobactin synthetase IucA (Klebsiella pneumoniae); experiment: IucA aerobactin synthetase inhibitors, biochemical, Tocris library, absorbance (AID 1345561; call rule not given here;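 further: 100% = enzyme without compound and 0% = no enzyme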); details: purified IucA enzyme assay, absorbance (OD) read-out; stronger effect = lower value;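 tested at 8 µM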
[19] = growth inhibition of DIPG glioma cells, dose response, cell-based, SU-DIPG-XVII, MIPE5.0, CellTiter-Glo, qHTS (AID 1347060; cut-off not given, nearly all actives have AC50 up to about 26 µM); details: SU-DIPG-XVII viability, CellTiter-Glo ATP luminescence
[20] = growth inhibition of DIPG glioma cells, dose response, cell-based, JHH-DIPG-1, MIPE4.0, CellTiter-Glo, qHTS (AID 1347062; cut-off not given, nearly all actives have AC50 up to about 27 µM;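 further: cells exposed to compound for two days before readout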); details: JHH-DIPG-1 viability, CellTiter-Glo ATP luminescence
[21] = JHH-DIPG-1 glioma cell viability, MIPE5.0 library, CellTiter-Glo luminescence, qHTS (AID 1347067; cut-off not given, nearly all actives have AC50 up to about 26 µM;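 further: cells exposed to compound for 48 hours before readout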); details: JHH-DIPG-1 glioma viability, CellTiter-Glo ATP luminescence
[22] = SU-DIPG-XXV glioma cell viability, MIPE5.0 library, qHTS (AID 1347068; cut-off not given, nearly all actives have IC50 up to about 30 µM)
[23] = viability rescue of complex I mutant cybrids, primary screen, cell-based, galactose medium, ATP luminescence (AID 1645843;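 active means z-score of at least 1.8 in each of two replicates, scored against plate mean and spread of sample wells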;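 further: positive z means more ATP and so rescue of galactose-driven cybrid death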); details: complex I mutant cybrid cells, 72 h, stronger effect = higher value
[24] = measured here: epithelial PC-3E GFP cell survival
[25] = measured here: mesenchymal TEM4-18 mCherry cell survival
[26] = measured here: relative caspase fold change +Dox/-Dox
[27] = measured here: total cells with miR-34 induction, stronger effect = lower value
[28] = measured here: total cells without miR-34 induction

Sequence of NAD(+) hydrolase SARM1 (Homo sapiens) (Q6SZW1 whole entry, looked up, the tested form may be a part): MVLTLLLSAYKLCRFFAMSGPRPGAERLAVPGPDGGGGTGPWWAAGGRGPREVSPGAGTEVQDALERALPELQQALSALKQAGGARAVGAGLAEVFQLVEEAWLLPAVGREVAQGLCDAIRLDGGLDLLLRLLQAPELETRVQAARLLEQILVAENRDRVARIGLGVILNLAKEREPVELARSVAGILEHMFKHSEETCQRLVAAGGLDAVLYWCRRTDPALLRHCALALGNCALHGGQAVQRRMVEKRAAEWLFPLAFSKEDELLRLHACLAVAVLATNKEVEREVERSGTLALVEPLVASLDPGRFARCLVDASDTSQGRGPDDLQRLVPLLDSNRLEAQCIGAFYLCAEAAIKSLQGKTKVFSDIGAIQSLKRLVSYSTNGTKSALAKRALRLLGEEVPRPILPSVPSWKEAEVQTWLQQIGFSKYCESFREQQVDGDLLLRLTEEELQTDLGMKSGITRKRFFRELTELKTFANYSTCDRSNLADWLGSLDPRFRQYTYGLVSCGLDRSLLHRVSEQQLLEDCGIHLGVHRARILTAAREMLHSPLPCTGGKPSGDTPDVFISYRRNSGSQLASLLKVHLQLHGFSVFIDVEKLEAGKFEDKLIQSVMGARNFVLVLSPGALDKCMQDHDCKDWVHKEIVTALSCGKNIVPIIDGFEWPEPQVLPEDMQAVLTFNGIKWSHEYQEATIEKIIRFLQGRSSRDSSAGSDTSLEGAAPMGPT
Sequence of Mitogen-activated protein kinase 7 (Homo sapiens) (Q13164 whole entry, looked up, the tested form may be a part): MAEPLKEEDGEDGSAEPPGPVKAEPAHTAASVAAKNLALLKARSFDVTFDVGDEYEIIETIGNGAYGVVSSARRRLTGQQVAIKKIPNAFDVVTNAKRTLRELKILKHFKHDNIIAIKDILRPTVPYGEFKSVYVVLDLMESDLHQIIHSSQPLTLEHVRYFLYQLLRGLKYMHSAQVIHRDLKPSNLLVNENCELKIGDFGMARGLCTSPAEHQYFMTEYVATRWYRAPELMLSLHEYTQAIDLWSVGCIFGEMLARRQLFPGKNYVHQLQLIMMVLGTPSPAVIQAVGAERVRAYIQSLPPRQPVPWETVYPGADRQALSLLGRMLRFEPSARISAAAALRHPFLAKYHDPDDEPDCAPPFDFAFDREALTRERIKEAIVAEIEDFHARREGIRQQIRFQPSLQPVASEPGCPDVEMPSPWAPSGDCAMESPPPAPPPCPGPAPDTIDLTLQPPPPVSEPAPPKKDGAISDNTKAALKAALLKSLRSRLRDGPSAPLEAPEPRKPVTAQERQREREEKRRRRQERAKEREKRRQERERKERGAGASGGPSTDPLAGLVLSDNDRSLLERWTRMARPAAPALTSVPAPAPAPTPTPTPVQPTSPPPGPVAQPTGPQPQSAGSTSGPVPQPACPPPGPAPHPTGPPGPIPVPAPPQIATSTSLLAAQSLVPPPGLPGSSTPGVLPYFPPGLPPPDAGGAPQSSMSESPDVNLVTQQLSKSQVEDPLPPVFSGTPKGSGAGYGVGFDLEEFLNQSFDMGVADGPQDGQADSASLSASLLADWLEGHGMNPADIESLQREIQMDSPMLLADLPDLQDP
Sequence of 6-phosphogluconate dehydrogenase, decarboxylating (Homo sapiens) (P52209 whole entry, looked up): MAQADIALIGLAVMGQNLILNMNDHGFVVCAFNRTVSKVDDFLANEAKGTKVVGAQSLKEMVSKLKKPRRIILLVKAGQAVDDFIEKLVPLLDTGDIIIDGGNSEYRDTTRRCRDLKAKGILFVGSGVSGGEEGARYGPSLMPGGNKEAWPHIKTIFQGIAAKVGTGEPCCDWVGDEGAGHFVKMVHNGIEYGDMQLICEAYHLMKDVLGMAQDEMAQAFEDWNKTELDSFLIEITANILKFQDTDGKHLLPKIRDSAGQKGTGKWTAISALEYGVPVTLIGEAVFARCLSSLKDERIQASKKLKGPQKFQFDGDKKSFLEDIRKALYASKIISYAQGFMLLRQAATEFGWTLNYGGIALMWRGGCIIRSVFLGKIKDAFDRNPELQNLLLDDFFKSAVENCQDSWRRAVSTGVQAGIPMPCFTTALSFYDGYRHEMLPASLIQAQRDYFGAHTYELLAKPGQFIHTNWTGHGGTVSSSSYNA
Sequence of ATP-dependent translocase ABCB1 (Homo sapiens) (P08183 whole entry, looked up): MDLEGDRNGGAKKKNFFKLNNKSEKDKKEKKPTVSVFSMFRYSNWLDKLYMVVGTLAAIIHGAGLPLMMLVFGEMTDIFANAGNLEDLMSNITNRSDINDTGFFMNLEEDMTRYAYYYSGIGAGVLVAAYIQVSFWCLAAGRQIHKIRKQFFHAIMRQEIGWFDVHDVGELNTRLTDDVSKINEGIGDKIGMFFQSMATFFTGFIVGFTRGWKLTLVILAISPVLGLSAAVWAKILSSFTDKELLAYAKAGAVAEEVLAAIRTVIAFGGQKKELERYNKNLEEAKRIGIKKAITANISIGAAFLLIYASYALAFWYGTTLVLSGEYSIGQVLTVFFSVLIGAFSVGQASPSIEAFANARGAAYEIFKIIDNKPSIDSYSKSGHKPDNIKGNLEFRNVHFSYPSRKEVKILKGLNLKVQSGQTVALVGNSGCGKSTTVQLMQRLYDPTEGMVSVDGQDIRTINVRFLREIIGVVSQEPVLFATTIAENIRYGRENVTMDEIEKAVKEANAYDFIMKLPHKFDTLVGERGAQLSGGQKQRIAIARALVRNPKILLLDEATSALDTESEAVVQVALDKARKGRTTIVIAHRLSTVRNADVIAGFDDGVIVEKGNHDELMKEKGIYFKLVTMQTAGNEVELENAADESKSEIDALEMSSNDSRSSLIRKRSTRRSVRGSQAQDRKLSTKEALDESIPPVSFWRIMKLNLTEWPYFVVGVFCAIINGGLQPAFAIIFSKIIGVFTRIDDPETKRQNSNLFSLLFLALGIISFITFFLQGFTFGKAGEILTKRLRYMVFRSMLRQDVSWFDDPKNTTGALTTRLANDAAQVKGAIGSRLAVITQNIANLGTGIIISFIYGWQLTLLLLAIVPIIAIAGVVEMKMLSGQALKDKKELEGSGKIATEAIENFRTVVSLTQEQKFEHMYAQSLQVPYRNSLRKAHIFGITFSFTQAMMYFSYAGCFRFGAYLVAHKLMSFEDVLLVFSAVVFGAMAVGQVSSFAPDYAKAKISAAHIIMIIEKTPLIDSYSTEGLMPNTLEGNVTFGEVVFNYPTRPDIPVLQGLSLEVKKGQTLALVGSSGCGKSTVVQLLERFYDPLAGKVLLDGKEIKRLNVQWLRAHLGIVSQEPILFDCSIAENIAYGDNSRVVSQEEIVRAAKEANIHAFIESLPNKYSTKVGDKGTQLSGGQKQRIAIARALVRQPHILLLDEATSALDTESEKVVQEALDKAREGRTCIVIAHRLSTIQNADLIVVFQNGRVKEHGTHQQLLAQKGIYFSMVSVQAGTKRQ

## O=C1CCO1
[1]
  inhibition: 12.7%
[2]
  score: 1.2
[3]
  rescue above control: 11.7
[4]
  cytochrome c release ratio: 1.11
[5]
  inhibition of aggregation: 22.4%
[6]
  glutamate uptake change: 5.98%
[7]
  inclusion score: 2
[8]
  aggregation suppression score: 1.23
[9]
  parasite load remaining: 165% (inactive) and 39.1% (inactive)
  viability: 91.2% and 89.3%
[10]
  inhibition: -4.86% (inactive)
[11]
  red/green cell ratio (normalised): 1.22 (inactive)
[11]; [24]
  normalised cell number: 0.9
[11]; [25]
  normalised cell number: 1.09
[12]; stronger effect = lower value
  fold change: 0.872 (inactive)
[12]; [26]
  fold change: 2.98
[12]; [27]
  cell count: 11800
[12]; [28]
  cell count: 13500
[13]
  remaining NAD: 10 nM (inactive)
[14]
  luciferase signal: 100 AU (inactive)

## O=C(O)CF
[10]
  inhibition: 10.5% (inactive)
[11]; counts scaled to control wells, 1 = unselective
  red/green cell ratio (normalised): 0.92 (inactive)
[11]; [24]
  normalised cell number: 1.09
[11]; [25]
  normalised cell number: 1
[14]
  luciferase signal: 80 AU (inactive)

## COC1=CC23CCCN2CCc2cc4c(cc2C3C1O)OCO4 (centres undefined)
[10]
  inhibition: -9.46% (inactive)
[15]
  activity remaining: 108% (inactive)

## CNC(=O)N(C)c1nnc(C(C)(C)C)s1
[10]
  inhibition: -12.3% (inactive)
[15]
  activity remaining: 98% (inactive)

## CNc1ccccc1C(=O)O
[10]
  inhibition: 18.3% (inactive)
[11]
  red/green cell ratio (normalised): 0.85 (inactive)
[11]; [24]
  normalised cell number: 1.13
[11]; [25]
  normalised cell number: 0.95
[14]
  luciferase signal: 76 AU (inactive)

## COc1c(CC=C(C)C)c2c(c3oc(=O)c(-c4ccc(O)cc4)c(O)c13)C=CC(C)(C)O2
[10]
  inhibition: -2.87% (inactive)
[15]
  activity remaining: 114% (inactive)

## CNc1ccc(C(=O)CC(O)CCC(C)C2OC(=O)CC(O)CC(=O)CC(O)CC(O)CC(O)CC(O)CC3(O)CC(O)C(C(=O)OC)C(CC(O[C@@H]4O[C@H](C)[C@@H](O)[C@H](N)[C@@H]4O)/C=C/C=C/C=C/C=C/C=C/C=C/C=C/C2C)O3)cc1 (some centres undefined)
[9]
  parasite load remaining: 132% (inactive) and 33.6% (inactive)
  viability: 90% and 101%
[10]
  inhibition: 2.08% (inactive)
[11]
  red/green cell ratio (normalised): 1.39 (inactive)
[11]; [24]
  normalised cell number: 0.82
[11]; [25]
  normalised cell number: 1.14
[12]; stronger effect = lower value
  fold change: 0.878 (inactive)
[12]; [26]
  fold change: 3.37
[12]; [27]
  cell count: 11000
[12]; [28]
  cell count: 12500
[13]
  remaining NAD: 10 nM (inactive)

## C[C@]12CCC3C(CC[C@]4(O)C[C@@H](O)CC[C@]34C=O)[C@@]1(O)CCC2C1=CC(=O)OC1 (some centres undefined)
[2]
  score: 1.09
[3]
  rescue above control: 6.59
[4]
  cytochrome c release ratio: 1.29
[5]
  inhibition of aggregation: 62.8%
[6]
  glutamate uptake change: 13.8%
[7]
  inclusion score: 0
[8]
  aggregation suppression score: 1.29
[10]
  inhibition: 14.9% (inactive)
[11]
  red/green cell ratio (normalised): 0.2 (inactive)
[11]; [24]
  normalised cell number: 0.18
[11]; [25]
  normalised cell number: 0.04
[15]
  activity remaining: 79.3% (inactive)

## C=CCc1ccc2c(c1)OCO2
[1]
  inhibition: -35.5%
[2]
  score: 0.7
[3]
  rescue above control: -4.01
[4]
  cytochrome c release ratio: 0.78
[5]
  inhibition of aggregation: 27.9%
[6]
  glutamate uptake change: 1.11%
[8]
  aggregation suppression score: 0.706
[9]
  parasite load remaining: 147% (inactive)
  viability: 87.4%
[10]
  inhibition: 7.49% (inactive)
[11]
  red/green cell ratio (normalised): 0.79 (inactive)
[11]; [24]
  normalised cell number: 1.31
[11]; [25]
  normalised cell number: 1.03
[15]
  activity remaining: 124% (inactive)
[14]
  luciferase signal: 40 AU (inactive)

## CC1C[C@H]2CC(=O)[C@H]3CCCN4CCC[C@H]2[C@]34C1 (some centres undefined)
[10]
  inhibition: -1.6% (inactive)
[15]
  activity remaining: 91.3% (inactive)

## OC[C@@H]1CCCN2CCCC[C@H]12
[9]
  parasite load remaining: 133% (inactive)
  viability: 91.1%
[10]
  inhibition: -5.58% (inactive)
[11]
  red/green cell ratio (normalised): 0.92 (inactive)
[11]; [24]
  normalised cell number: 0.97
[11]; [25]
  normalised cell number: 0.89
[15]
  activity remaining: 109% (inactive)
[14]
  luciferase signal: 48 AU (inactive)

## COc1cccc2c1cc([N+](=O)[O-])c1c(C(=O)O)cc3c(c12)OCO3
[10]
  inhibition: -5.9% (inactive)
[15]
  activity remaining: 103% (inactive)
[12]; stronger effect = lower value
  fold change: 1.04 (inactive)
[12]; [26]
  fold change: 1.14
[12]; [27]
  cell count: 4170
[12]; [28]
  cell count: 4020
[16]
  fold fluorescence: 4.86 [at 146.5 µM] (inactive)
[14]
  luciferase signal: 36 AU (inactive)

## c1ccc2c(c1)[nH]c1cnccc12
[17]
  fluorescence slope change: 73% (active)
[10]
  inhibition: 1.67% (inactive)
[11]
  red/green cell ratio (normalised): 1 (inactive)
[11]; [24]
  normalised cell number: 0.91
[11]; [25]
  normalised cell number: 0.91
[15]
  activity remaining: 105% (inactive)
[14]
  luciferase signal: 44 AU (inactive)

## C=C1C2CC[C@@]3(C)[C@H](c4ccoc4)OC(=O)C[C@]13O[C@H]1CC(=O)C(C)(C)[C@H](C(OC(C)=O)C(=O)OC)[C@@]21C (some centres undefined)
[10]
  inhibition: 6.78% (inactive)
[15]
  activity remaining: 88.1% (inactive)

## CC(C)(O)[C@@H]1[C@H]2OC(=O)[C@@H]1[C@]1(O)C[C@H]3O[C@]34C(=O)O[C@H]2[C@]14C
[1]
  inhibition: -16.4%
[2]
  score: 1.49
[3]
  rescue above control: 8.41
[4]
  cytochrome c release ratio: 0.87
[5]
  inhibition of aggregation: 51%
[6]
  glutamate uptake change: 14.8%
[7]
  inclusion score: 2
[8]
  aggregation suppression score: 1.53
[9]
  parasite load remaining: 79% (inactive)
  viability: 91.4%
[10]
  inhibition: 6.64% (inactive)
[11]
  red/green cell ratio (normalised): 0.89 (inactive)
[11]; [24]
  normalised cell number: 1.1
[11]; [25]
  normalised cell number: 0.99
[15]
  activity remaining: 107% (inactive)
[14]
  luciferase signal: 84 AU (inactive)

## c1ccc(N=Nc2ccccc2)cc1
[1]
  inhibition: -11.7%
[2]
  score: 0.28
[3]
  rescue above control: 6.73
[4]
  cytochrome c release ratio: 0.73
[5]
  inhibition of aggregation: 88.8%
[6]
  glutamate uptake change: -16%
[8]
  aggregation suppression score: 0.313
[9]
  parasite load remaining: 103% (inactive)
  viability: 66.9%
[10]
  inhibition: 14.4% (inactive)
[11]
  red/green cell ratio (normalised): 0.85 (inactive)
[11]; [24]
  normalised cell number: 1.3
[11]; [25]
  normalised cell number: 1.1
[15]
  activity remaining: 103% (inactive)
[14]
  luciferase signal: 40 AU (inactive)

## COC(=O)COc1ccc(Cl)cc1Cl
[10]
  inhibition: -25.1% (inactive)
[15]
  activity remaining: 109% (inactive)

## O=c1cccc2n1CC1CNC[C@H]2C1
[9]
  parasite load remaining: 134% (inactive)
  viability: 104%
[10]
  inhibition: -36.3% (inactive)
[18]
  remaining activity: 96.4% (inactive)
[19]
  outcome: inactive
[20]
  AC50: 2.64 µM (active)
[21]
  outcome: inactive
[22]
  outcome: inactive
[12]; stronger effect = lower value, cell number ratio, induced over uninduced
  fold change: 0.809 (inactive) and 0.946 (inactive)
[12]; [26]
  fold change: 1.71 and 1.27
[12]; [27]
  cell count: 8130 and 8990
[12]; [28]
  cell count: 10000 and 9510
[13]
  remaining NAD: 10 nM (inactive)
[14]
  luciferase signal: 60 AU (inactive)
[23]
  z-score: 1.16 (inactive)
